Screening data from PubChem.
Pf growth 96h = P. falciparum growth inhibition at 96 hours; actives 6.9% (n = 320,000); AID 504834; P. falciparum luciferase reporter growth, 96 h; Potency, µM (highest dose often 28.7 µM), for inactives: at the highest dose activity change, negative = inhibition, usual class: inhibitors; note: % is set by controls: 0 for no effect and ±100 for the full control effect
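96 h incubation, 37 C, 5% CO2, of luciferase-reporter P. falciparum-infected RBCs (2% hematocrit, 0.05% parasitemia final) with test compounds; endpoint luminescence.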
Pf growth 48h = P. falciparum growth inhibition at 48 hours (one generation); AID 504832; Potency, µM (titrated, usually from 28.7 µM), inactives show top-dose activity change, negative = inhibition, most hits filed as inhibitors; P. falciparum luciferase growth in erythrocytes, 48 h; actives 5.9% (n = 310,000); note: % is set by controls: 0 for no effect and ±100 for the full control effect
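Growth was read as firefly luciferase luminescence after a 48 h, 37 C, 5% CO2 exposure of compounds to reporter-bearing P. falciparum cultures (0.1% parasitemia, 2% hematocrit final) in Albumax-supplemented RPMI 1640.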
SARS PLP yeast = blocks SARS-CoV papain-like protease in a yeast assay; S. cerevisiae expressing SARS-CoV PLpro, growth rescue; Potency, µM (top dose mostly 32.9 µM), without a hit: at the top dose activity, positive = growth rescue, most hits filed as activators; actives 0.19% (n = 330,000); AID 485353; calls by dose curve; note: 0% is about no effect; nearly all actives have a fitted effect of over 55% in size
AMA1 RON2 block = disrupts binding of P. falciparum AMA1 to RON2; actives 0.2% (n = 360,000); Potency, µM (series often up to 58.2 µM), inactives show at the top dose activity change, negative = inhibition, usual class: inhibitors; AlphaScreen AMA1-biotinylated RON2 peptide binding; AID 720542;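 note: 0% = vehicle wells and -100% = peptide control; nearly all actives have a fitted effect of over 45% in size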
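AMA1 (3D7) with his tag at 25 nM final met compounds first, then biotinylated RON2 peptide at 25 nM; detection used donor plus acceptor beads, 10 µg/mL apiece, read by AlphaScreen after 30 min at room temperature.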
NS1 function inh = inhibitors of influenza NS1 protein function; Potency, µM (titrated, usually from 46.1 µM), for the others: at the top dose activity, positive = more growth; actives 0.4% (n = 270,000); AID 2326; calls by dose curve; note: actives are rising curves; nearly all actives have a fitted effect of over 50% in size
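Recovery from NS1-induced slow growth read by OD600 in budding yeast switched to galactose assay medium (pH 6.0, -URA) at 1:100 dilution. Compound 23 nl per well; the matching strain lacking NS1 serves as control.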
HCV inhibitor = inhibitors of hepatitis C virus infection | Huh7.5.1 HCVcc-Cre infection, luciferase reporter, 44 h | Potency, µM (top dose mostly 41.8 µM), for the others: at the highest dose activity change, negative = inhibition, actives largely listed as inhibitors | actives 3.4% (n = 340,000) | AID 651820; note: % is set by controls: 0 for no effect and ±100 for the full control effect
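Luciferase read-out (15 sec integration) after a 15 min room-temperature substrate step quantifies HCVcc-Cre infection. Cells, 1,000 per well, had compound added 4 h post-plating, then virus at ~0.5 moi, and were cultured 44 h.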
An asterisk follows results filed as active; ? = inconclusive; / = no result given; [ ] = another dose, or the depositor's remark. Sampled rows, rich in hits. Any-hit rate of the full collection: about 12%. Unless noted, calls come from the whole dose curve; as a rule, active = well fitted curve in the direction sought with a large enough effect; inconclusive = small, poorly fitted or top-dose-only effect, or another doubt; inactive = no such curve, though single readings can be large; an effect the other way counts as inactive or inconclusive. Potency is the fitted concentration of half-maximal effect.

SMILES | Pf growth 96h | Pf growth 48h | SARS PLP yeast | AMA1 RON2 block | NS1 function inh | HCV inhibitor
FC(F)(F)c1ccccc1-c1ccc2nncn2c1 | / | / | / | -2.1% | / | /
c1ccc(CN(Cc2cccs2)C(c2cccs2)c2nnnn2C2CCCC2)cc1 (configuration not stated) | / | 13.1µM* | -23.7% | -23.5% | -0.1% | ?
CCn1c(N)[n+](CC(=O)Nc2ccc(SC(F)F)cc2)c2ccccc21 | 2.94µM* | 8.28µM* | -0.9% | ? | 0.5% | ?
CC(C)CCn1c(N2CCN(Cc3ccccc3)CC2)nc2c1c(=O)[nH]c(=O)n2C | ? | ? | -6.3% | / | -11.0% | 0.1%
CC(=O)Nc1nc(-c2cc([N+](=O)[O-])cs2)cs1 | 28.3% | -39.4%[1.15 µM] | -0.4% | -2.4% | 16.7% | -1.8%
O=C(c1ccco1)N1CCN(C(c2cccs2)c2nnnn2C2CCCC2)CC1 (configuration not stated) | ? | -16.4% | -1.0% | 17.9% | -16.1% | -6.5%
Cc1ccc2c(c1)nnn2C1CCN(CC(=O)Nc2ccccc2N2CCOCC2)CC1 | 37.2% | 2.08µM* | 0.5% | -0.4% | -33.2% | ?
Cc1cc(C)n2c(NC3CCCCC3)c(-c3ccc(F)cc3)nc2n1 | / | / | / | 15.2% | / | /
CCN1CCN(c2cc(C)c3cc(NC(=S)N4CCC5(CC4)OCCO5)ccc3n2)CC1 | ? | ? | 3.6% | 12.3% | / | ?
COc1ccc(C(=O)N/N=C/c2ccc(OC)c(CN3CCCc4ccccc43)c2)cc1 | 17.6% | 1.17µM* | -12.1% | ? | ? | 6.31µM*
C=CCNc1nc(-c2ccccc2)nc(-n2ccnc2)n1 | ? | 13.1µM* | -6.8% | 0.9% | -79.6% | 2.51µM*
CSc1nc(SCC(N)=O)c2c3c(sc2n1)CN(C)CC3 | 0.586µM* | 3.29µM* | 3.8% | -14.8% | 7.1% | -8.5%
COc1cnc(-c2ccccn2)nc1Oc1cccc(Cl)c1 | 2.62µM* | ? | -2.6% | 44.3% | -76.8% | 13.6%
Cc1ccc(CNC(=O)COC(=O)c2cccc(S(=O)(=O)N3CCCCC3)c2)cc1 | 4.1% | 7.5% | 0.2% | 5.9% | / | 8.9%
CCN(CC)CCNC(=O)c1ccccn1 | -24.6% | -16.8% | 2.7% | 14.5% | 5.4% | 5.0%
COC(=O)c1ccc(NC(=O)CSc2nc(=O)n3cccc(C)c3n2)cc1 | -1.4% | 10.1% | 0.8% | -3.5% | / | 10.6%
COc1ccc(C2NC(=S)NC3=C2CCc2cc(OC)ccc23)cc1 (configuration not stated) | 5.86µM* | ? | 4.8% | 6.2% | 20.1% | ?
O=C(O)C1=C[C@@H](c2coc3ccccc3c2=O)C[C@@H](OCCCCO)O1 | -7.6% | 6.4% | 0.0% | 13.0% | 0.3% | 7.2%
O=C(NCCCN1CCCC1)c1ccc(CSCc2cccc(Cl)c2)o1 | ? | / | 4.6% | -7.5% | 2.6% | 10µM*
COc1ccc(Cl)cc1NC(=S)N(Cc1cccnc1)Cc1ccco1 | -8.3% | 10.4µM* | -7.4% | -10.2% | / | ?
CCC(=O)N1CCc2cc(S(=O)(=O)NCCC(=O)NCc3ccccc3OC)ccc21 | ? | 4.3% | -3.0% | -5.8% | -3.4% | -7.8%
O=S(=O)(c1ccccc1)N1N=C(c2ccc(Br)cc2)CC1c1ccco1 (configuration not stated) | ? | ? | -2.4% | -5.8% | -7.8% | ?
Cc1cccc(-c2c3c(=O)n(C)c(=O)n(C)c3cn2-c2ccccc2O)c1 | 8.28µM* | 1.85µM* | -14.6% | -7.1% | -101.6% | ?
COC(=O)C1=C(N)Oc2cc(N(C)C)ccc2C1c1ccccc1OC (configuration not stated) | 25.4% | ? | -3.7% | -7.0% | ? | 6.31µM*
COc1ccc(NC(=O)CC(C)=O)c(OC)c1 | ? | -24.2% | -0.9% | 3.8% | 4.6% | -10.8%
SMILES | Pf growth 96h | Pf growth 48h | SARS PLP yeast | AMA1 RON2 block | NS1 function inh | HCV inhibitor
CC(C)c1ccccc1OS(N)(=O)=O | 13.7% | 39.2% | 2.6% | 7.6% | -8.3% | 20.0%
Clc1ccc(/C=N/N2CCN(Cc3ccccc3Cl)CC2)cc1 | 0.8% | -4.2% | -0.2% | 12.6µM* | / | -8.3%
CCOc1ccc(NC(=O)CN2C(=O)CSC2=O)cc1 | ? | 11.9% | -0.9% | -1.3% | 2.0% | -2.2%
O=C(NNc1cc(Br)c(O)c(Br)c1)c1ccccc1 | -23.4% | 25.6% | -1.2% | -10.7% | / | 22.8%
Cc1ccc2c(CSc3nncn3C)cc(=O)oc2c1C | -10.1% | -9.6% | -1.9% | -1.3% | / | 16.4%
CCCCN(CCCNC(=O)C1CCN(C(=O)c2cc3sccc3n2C)CC1)Cc1ccccc1 | 42.1% | 5.22µM* | 0.2% | 0.0% | -13.8% | ?
N/C(=N\OC(=O)c1ccc(F)cc1)c1ccccc1 | 10.4µM* | 34.4% | -14.7% | 31.0% | -63.7% | 1.9%
O=c1cc(N2CCc3ccccc3C2)[nH]c(=O)n1-c1ccc(Cl)cc1 | -19.4% | 51.5% | 12.2% | -4.6% | 2.4% | -3.8%
COc1cccc(CN(C)C(=O)C2CCN(S(=O)(=O)c3ccc(C)cc3)CC2)c1OC | 11.7µM* | 13.1µM* | 0.6% | -2.0% | / | 4.0%
CCCCC(c1nnnn1CS(=O)(=O)c1ccc(C)cc1)N1CCN(c2ccccc2)CC1 (configuration not stated) | / | 13.1µM* | -13.7% | -9.0% | 7.08µM* | -0.4%
CC(C)N1CCc2c(sc(NC(=O)c3ccc(C(=O)c4ccccc4)cc3)c2C(N)=O)C1 | ? | 13.1µM* | -3.3% | ? | 3.2% | ?
O=C(NNC(=O)[C@H]1CC=CC[C@H]1C(=O)O)c1ccc(Cl)cc1Cl | 44.8% | 0.0% | 2.0% | 9.0% | 3.7% | 0.4%
Cc1ccc(N(Cc2ccccc2)C(=O)c2cccc(S(=O)(=O)N3CCOCC3)c2)cc1 | 10.4µM* | 10.4µM* | 4.0% | -14.1% | / | -11.0%
C=CCNC(=O)/C(C#N)=C/c1c(N2CCN(c3cccc(Cl)c3)CC2)nc2c(C)cccn2c1=O | ? | 8.28µM* | 0.1% | -26.0% | 9.9% | 4.8%
COc1ccc(-c2csc(NC(=S)NC(=O)/C=C/c3ccco3)n2)cc1Br | ? | 10.4µM* | -0.3% | -3.6% | 11.8% | -26.8%
CCN(CC)CCn1c(=N)n(CC(=O)c2ccc(C)cc2)c2ccccc21 | 19.5% | 4.65µM* | 0.9% | -4.5% | 10.4% | ?
NS(=O)(=O)c1ccc(NC(=O)/C=C/c2cccc(Cl)c2)cc1 | 22.3% | -7.3% | -0.8% | -2.1% | 5.6% | 11.2µM*
N/C(=N\OC(=O)COc1ccccc1)c1ccc(Cl)cc1 | 13.1µM* | 65.5% | 27.6% | 36.2% | -13.4% | 6.2%
C=CCn1c(SCc2nc3c(c(=O)[nH]c(=O)n3CCCC)n2CCC)nnc1-c1ccccc1 | / | 8.28µM* | 1.8% | 1.3% | 0.6% | 1.8%
CCCCc1nc(NCCNC(=O)c2ccco2)c(C#N)c2c1CSC(C)(C)C2 | / | 8.28µM* | -7.7% | -6.5% | 14.3% | 11.2µM*
